# Experimental data from PubChem BioAssay (NCI).
# About 83,000 compounds went through this panel and 20% of them were active in at least one assay; those are over-represented in the sample as a whole.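 How to read the values: 0–100, growth inhibition (40 = 60% inhibited); 0, no net growth; -100 to 0, cell death (-40 = 40% of starting cells died; -100 = all dead).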 Unmarked numbers belong to inactive results. Active and inactive are the calls of the source. The calls were made as follows: active = growth percent below 10; inactive = the rest.
# Test system: IGROV1 ovarian
# Experiment: NCI-60 one-dose screen, 48 h (100 = growth as untreated, 0 = no growth, -100 = all killed)
# Details: 10 µM unless noted
row,SMILES,growth [%]
1,Cc1cccc(-c2ccccc2Oc2ccc3nnc(Cl)n3n2)c1,103
2,C[C@H](NC(=O)c1ccc2c(-c3ccc(C(F)(F)F)cc3)cccc2c1)c1ccccn1,55.8
3,Cc1ccc(C(=O)Nc2cc(-c3ccccc3)cc(C(F)(F)F)c2)cc1C#Cc1cnc2cccnn12,93.1
4,O=[N+]([O-])c1cccc(-c2nnc3c(/C=C/c4ccc(F)cc4)nc4ccccc4n23)c1,109
5,O=C1Nc2cc(-c3ccc(NS(=O)(=O)c4ccc(C(F)(F)F)cc4)cc3)ccc2/C1=C/c1ccc[nH]1,61.3

# Test system: OVCAR-3 ovarian
# Experiment: as above
# Details: 10 µM unless noted
row,SMILES,growth
1,CC1=C(C(=O)Nc2ccccc2)C(c2cccc3ccccc23)n2c(nc3ccccc32)N1 (stereo not drawn),38.6%
2,COc1ccc(NC(=O)CSc2nnc(-c3ccc(-c4nc5ccccc5[nH]4)cc3)o2)cc1,41.4%
3,COc1cc2cc(C(=O)N3C[C@@H](CCl)c4c3cc(OC(=O)N(C)CCSSCCN3CCOCC3)c3ccccc43)[nH]c2c(OC)c1OC,-1.85% (active)
4,CC(=O)C[n+]1cccc2c3ccccc3ccc21,70%
5,CC[C@]12C=CCN3CC[C@]4(C(=C(C(=O)OC)C1)Nc1cc(OC)c([C@@H]5[C@H]6O[C@H]6[C@@]6(CC)CC(C(=O)OC)=C7Nc8cc(O)ccc8[C@@]78CCN5[C@@H]68)cc14)[C@@H]32,-9.2% (active)
6,Cc1ccccc1Nc1nnc(-c2c[nH]c3ccccc23)o1,7.3% (active)
7,COc1cncc(-c2ccc3ncnc(N4CCc5ccc(Cl)cc54)c3c2)c1,55.4%
8,Clc1ccc2c(NCCNC34CC5CC(CC(C5)C3)C4)ccnc2c1,-52.4% (active)
9,Cn1cc(-c2cc(N)n3nc(-c4c[nH]c5ccccc45)cc3n2)c2cc(Br)ccc21,-48% (active)
10,Cc1nn(-c2ccccc2)c2nc(C)n(CC(=O)N/N=C/c3cccc([N+](=O)[O-])c3)c(=O)c12,106%
11,Cc1ccc(S(=O)(=O)Nc2ccc(-c3ccc4c(c3)NC(=O)/C4=C\c3ccc[nH]3)cc2)cc1,125%
12,O=C1c2cccc3c(N4CCN(c5ccccc5)CC4)ccc(c23)C(=O)N1c1cccc(-c2nn(-c3ccccc3)cc2-c2nc3ccccc3s2)c1,98%
13,COc1ccc(-c2cc(-c3cc(C(C)C)c(O)cc3C)nn2-c2ccc(S(N)(=O)=O)cc2)cc1,8.38% (active)
14,Clc1ccc(-c2nc3c4c(-c5ccccc5)c(-c5ccccc5)n(Cc5ccccc5)c4ncn3n2)cc1,14.7%
15,Cc1ccc(-c2cc(C(=O)N=Nc3c(O)[nH]c4ccc(F)cc34)c3ccccc3n2)cc1,95.3%
16,COc1ccc(/C=C/c2nc3ccccc3n3c(-c4cccc([N+](=O)[O-])c4)nnc23)cc1,-77.4% (active)
17,O=C(c1ccc(O)cc1)C1[C@H](c2ccc(Cl)cc2)[C@@H](c2ccccc2)NC12C(=O)Nc1ccccc12 (stereo partly drawn),6.48% (active)
18,N#C/C(=C1/C(=O)Nc2ccccc21)c1nnc(NC(=O)c2ccc(-n3c(=O)[nH]c4ccccc4c3=O)cc2)s1,25.6%
19,CN(C(=O)CN1C(=O)/C(=C/c2ccco2)SC1=S)C1CCS(=O)(=O)C1 (stereo not drawn),99.9%
20,COc1c2c(cc3c1C(CCc1ccccc1)N(C)CC3)OCO2 (stereo not drawn),3.16% (active)
21,COc1cc(C2CC(c3ccc(F)cc3)=Nc3c(N)nc(N)nc3N2)ccc1Oc1nc(Nc2ccc(F)cc2)nc(N(C)C)n1 (stereo not drawn),71.6%
22,CC(C)C[C@H](NC(=O)CNC(=O)C[C@H]1O[C@@H]2OC3(C)CC[C@H]4[C@H](C)CC[C@@H]([C@H]1C)[C@@]24O3)B(O)O,-33.1% (active)
23,Cc1[nH]nc2ccc3nc(-c4cnn(CCO)c4)c4c(c3c12)CCCC4,90.2%
24,CCCN(CCC)S(=O)(=O)c1ccc(C(=O)O)cc1.CCCN(CCC)S(=O)(=O)c1ccc(C(=O)O)cc1.[Cl][Pt+2][Cl].[NH2-].[NH2-],0.454% (active)
25,COc1ccc(N=Nc2c(N)nn3c(-c4ccc5c(c4)C=S=C5)ccnc23)cc1,48.4%
26,O=C(NNC(=O)c1ccc(OCc2nc3ccc(Cl)cc3[nH]2)cc1)Nc1ccc(Cl)c(Cl)c1,82.7%
27,Cc1nc(Nc2ccccn2)sc1C1=NNC(c2ccccc2F)C1 (stereo not drawn),24.8%
28,COc1ccc(-c2nc3ccccc3n2CC(=O)N=Nc2c(O)[nH]c3ccc(Br)cc23)cc1,48.7%
